Consider 3 compounds from PubChem BioAssay.

Assay [1] can be described thus: signal quenchers or enhancers, Cy5 substrate/SSB – biochemical, NIH Clinical Collection, E. coli SSB, artefact control for HCV NS3 helicase inhibitor project (AID 743268; call rule not given here). The following applies: Cy5-oligo bound E. coli SSB, fluorescence interference.
Assay [2] deals with Hepatitis C virus NS3 helicase. The experiment in a line: blockers of NS3h binding to DNA – biochemical, fluorescence polarization, NIH Clinical Collection, primary screen (AID 743270; call rule not given here). The settings on record: NS3 helicase binding to Cy5-dT15 DNA, stronger effect = higher value, concentration not given here.
For assay [3], the target named is Single-stranded DNA-binding protein (Escherichia coli (strain K12)) (UniProt P0AGE0). Kind of assay: SSB-ssDNA binding inhibitors – biochemical, fluorescence polarization, NIH Clinical Collection, counter-screen for HCV NS3 helicase inhibitor project (AID 743271; in the data active = inhibition above about 28%). The following applies: E. coli SSB-DNA binding, stronger effect = higher value, concentration not given here.
Assay [4] in a line: compounds distorting NS3 helicase fluorescence signal – biochemical, NIH Clinical Collection, artefact control for HCV NS3 helicase inhibitor project (AID 743272; call rule not given here;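 also: HCV NS3 helicase with a Cy5 labelled single stranded DNA probe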). The following applies: fluorescence interference counterscreen, HCV NS3 helicase assay; stronger effect = lower value.
Assay [5] in a line: modulation of C. elegans fzo-1 (AID 1259413; call rule not given here;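 also: fzo-1 mutant C. elegans worms in liquid wells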). The following applies: C. elegans fzo-1 modulator screen, mean read-out; stronger effect = higher value.
Assay [6] in a line: EMT-state selective cytotoxicity in co-culture – imaging, PC-3E GFP, TEM4-18 mCherry, primary screen (AID 1345086;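 active = compounds killing one labelled cell type while sparing the other, by normalised counts and ratio limits, not self-fluorescent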;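 as to all read-outs here: cells exposed to compound for 72 h before imaging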;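 as to red/green cell ratio (normalised): normalised mesenchymal count divided by normalised epithelial count so high means epithelial killing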). The settings on record: PC-3E GFP / TEM4-18 mCherry co-culture, imaging cell counts, at 1 µM; for red/green cell ratio (normalised): actives lie on both sides, counts scaled to control wells, 1 = unselective.
Assay [7] can be described thus: MELAS cybrid and Rieske KO viability enhancers – cell-based, MELAS cybrids, Rieske KO mouse fibroblasts, CellTiter-Glo, primary screen (AID 1508586;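 active = mean z-score across replicates of 1.96 or higher in either the MELAS or the Rieske mutant cell line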;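 also: z relative to plate mean and SD of compound and empty wells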). The settings on record: low glucose.
The subject of assay [8] is F380Y. The experiment in a line: BK channel mutant inhibitors and activators – cell-based, U2OS BacMam, thallium flux, beta subunits, selectivity assay, profiling panel (AID 1259406).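 Also: initial slope of Thallos dye fluorescence rise after thallium is added; log ratio against the mean of 0.3% DMSO vehicle wells on the same plate.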 The settings on record: U2OS BacMam BK variants, at 30 µM.
The subject of assay [9] is F380Y/beta1. The assay is described as above. The settings on record: U2OS BacMam BK variants, at 30 µM.
Assay [10] has as its system F380Y/beta2Delta. The description is as above. The following applies: U2OS BacMam BK variants, at 30 µM.
For assay [11], the system named is F380Y/beta4. Described as above. The settings on record: U2OS BacMam BK variants, at 30 µM.
Assay [12] concerns the target Calcium-activated potassium channel subunit alpha-1 (Homo sapiens) + Leucine-rich repeat-containing protein 26 (Homo sapiens) (UniProt Q12791+Q2I0M4). The description is as above. The following applies: U2OS BacMam BK variants, F380Y/Slo1WT/gamma1, at 30 µM.
In assay [13] the test system is R275C. Described as above. The following applies: U2OS BacMam BK variants, at 30 µM.
Assay [14] has as its system R275C/beta1. The description is as above. The following applies: U2OS BacMam BK variants, at 30 µM.
Assay [15] concerns R275C/beta2Delta. The assay is described as above. The settings on record: U2OS BacMam BK variants, at 30 µM.
In assay [16] the test system is R275C/beta4. Described as above. The settings on record: U2OS BacMam BK variants, at 30 µM.
Assay [17] deals with R275C/Slo1WT/beta2. The assay is described as above. The following applies: U2OS BacMam BK variants, at 30 µM.
Assay [18] in a line: P. berghei load reduction in hepatocytes – cell-based, HepG2, luciferase luminescence, HepG2 viability, primary screen (AID 624349; in the data active = parasite load remaining mostly below about 12%, no sharp cut-off; inactive = mostly above about 10%;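 also: 100% = mean of DMSO negative control wells on the same plate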). The following applies: P. berghei liver stage in HepG2, luciferase luminescence, concentration not given here; parasite load remaining: stronger effect = lower value; viability: measured here: HepG2 viability without parasites.
The nature of assay [19]: viability loss with induced miR-34 in A549 – imaging, A549 dox-inducible miR-34, nuclei and caspase counts, primary screen (AID 1347080;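 active = compounds whose cell count with miR-34 switched on is under 0.7 times the count with it off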). The settings on record: A549 miR-34 inducible, Hoechst nuclei count, 48 h.
The mark [20] stands for this setting: measured here: epithelial PC-3E GFP cell survival.
Setting [21] is: measured here: mesenchymal TEM4-18 mCherry cell survival.
Setting [22] is: MELAS cybrid survival, CellTiter-Glo 48 h, stronger effect = higher value.
The mark [23] stands for this setting: Rieske KO mouse fibroblast survival, CellTiter-Glo 72 h.
The mark [24] stands for this setting: stronger effect = lower value, cell number ratio, induced over uninduced.
Where [25] appears, read: measured here: relative caspase fold change +Dox/-Dox.
Where [26] appears, read: measured here: total cells with miR-34 induction, stronger effect = lower value.
Setting [27] is: measured here: total cells without miR-34 induction.

Several values for one entry are separate records, joined by “and”; a condition that tells them apart may be missing. Equal entries are not always repeated. A structure can be active in one record and inactive in another. Activity calls are given as the source filed them.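 The calls were made as follows, unless noted: active = thallium flux through the channel raised or lowered by more than 3 SD from vehicle-only wells, actives on both sides; inactive = the rest.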

Chain of Calcium-activated potassium channel subunit alpha-1 (Homo sapiens) + Leucine-rich repeat-containing protein 26 (Homo sapiens) (Q2I0M4 whole entry, looked up, one chain of several): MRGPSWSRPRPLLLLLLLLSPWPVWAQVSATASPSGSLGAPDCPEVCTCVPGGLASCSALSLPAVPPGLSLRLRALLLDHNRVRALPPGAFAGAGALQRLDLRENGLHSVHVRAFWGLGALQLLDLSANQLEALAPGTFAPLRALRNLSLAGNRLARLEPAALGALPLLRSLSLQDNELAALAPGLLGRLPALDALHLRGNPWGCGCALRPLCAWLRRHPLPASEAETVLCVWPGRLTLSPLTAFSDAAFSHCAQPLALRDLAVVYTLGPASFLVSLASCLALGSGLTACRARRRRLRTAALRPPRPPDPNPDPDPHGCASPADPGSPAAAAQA

For `Cc1cnc(C(=O)NCCc2ccc(S(=O)(=O)NC(=O)NC3CCCCC3)cc2)cn1`, the results for the fluorescence ratio in [1] and in assay [4] were 1.05 (inactive) and 0.98 (inactive), respectively. In addition, the inhibition in assay [2] was -5% (inactive); in assay [3], -2% (inactive). Also, the mean signal in assay [5] was 228 (inactive). Further, the red/green cell ratio (normalised) in assay [6] is 1.07 (inactive). Besides, the normalised cell number is 0.87 in assay [6] (setting [20]) and 0.93 in [6] (setting [21]). Besides, the z-score in assay [7] (setting [22]) was 0.0771 (inactive) and 0.00808 (inactive) and -0.837 (inactive); in assay [7] (setting [23]), 0.368 and 0.143 and -0.894. The log fold change Tl+ flux was -0.0483 (inactive) in assay [8]; -0.0347 (inactive) in assay [9]; -0.0103 (inactive) in assay [10]; 0.0321 (inactive) in [11]; -0.0267 (inactive) in assay [12]; 0.0214 (inactive) in assay [13]. Also, the log fold change Tl+ flux was 0.0314 (inactive) in assay [14], 0.0193 (inactive) in assay [15], 0.0322 (inactive) in assay [16] and 0.0429 (inactive) in assay [17].
Consider `CN(C)CCOc1ccc(/C(=C(/CCCl)c2ccccc2)c2ccccc2)cc1`, for which the parasite load remaining in assay [18] is 2.65% (inactive) and 4% (inactive). Besides, the viability in assay [18] is 97.2% and 73.5%. Also, the figures for the fluorescence ratio in [1] and in assay [4] were 0.79 (active) and 0.82 (inactive), respectively. Besides, the results for the inhibition in [2] and in assay [3] were -1.97% (inactive) and 20.1% (inactive), respectively. Moreover, the mean signal in assay [5] was 204 (inactive). The red/green cell ratio (normalised) in assay [6] is 0.97 (inactive). For the same compound, the normalised cell number in [6] (setting [20]) is 1.07; in assay [6] (setting [21]) it was 1.04. Moreover, the fold change in [19] (setting [24]) is 0.93 (inactive) and 0.787 (inactive); in [19] (setting [25]) it was 0.696 and 1.39. Further, the cell count is 6550 and 5410 in assay [19] (setting [26]); 7040 and 6880 in assay [19] (setting [27]). Besides, the z-score is -2.09 (inactive) and -0.316 (inactive) in assay [7] (setting [22]); -0.803 and -1.13 in [7] (setting [23]). The log fold change Tl+ flux in [8] is 0.00227 (inactive); in [9] it was -0.0377 (inactive); in [10], 0.0156 (inactive); in assay [11], 0.0185 (inactive); in assay [12], -0.0413 (inactive); in [13] it was -0.0555 (inactive). For the same compound, the log fold change Tl+ flux is 0.25 (active) in [14], -0.123 (active) in assay [15], -0.0377 (inactive) in assay [16] and -0.045 (inactive) in [17].
For the compound `O=c1[nH]c(=O)n(C2CCCO2)cc1F` (centres undefined), in [18], the parasite load remaining is 107% (inactive) and 21.2% (inactive). The viability in assay [18] is 73.5% and 76.5%. Also, the fluorescence ratio is 1.08 (inactive) in [1] and 1.04 (inactive) in assay [4]. Also, the values for the inhibition in assay [2] and in assay [3] were 6.73% (inactive) and 5.29% (inactive), respectively. Moreover, the mean signal in assay [5] was 283 (inactive). The fold change was 0.803 (inactive) and 0.835 (inactive) and 0.463 (active) in [19] (setting [24]); 1.28 and 1.27 and 3.72 in [19] (setting [25]). Also, the cell count was 7370 and 6840 and 4080 in assay [19] (setting [26]); 9180 and 8190 and 8820 in [19] (setting [27]). In addition, the z-score in assay [7] (setting [22]) is -0.322 (inactive) and 0.511 (inactive) and 0.255 (inactive); in [7] (setting [23]), -0.199 and -0.575 and -0.0895. Moreover, the log fold change Tl+ flux in [8] was -0.0407 (inactive); in assay [9], 0.033 (inactive); in [10], -0.0133 (inactive); in assay [11] it was -0.0214 (inactive); in assay [12], 0.0446 (inactive); in [13] it was -0.0615 (inactive). For the same compound, the log fold change Tl+ flux in assay [14] was -0.0291 (inactive); in assay [15], -0.0162 (inactive); in [16] it was -0.0234 (inactive); in assay [17], 0.00334 (inactive).
